The values that follow come from paper PMC7862700, “An all-to-all approach to the identification of sequence-specific readers for epigenetic DNA modifications on cytosine”.

Experiment in all cases: DAPPL (digital affinity profiling via proximity ligation, sequencing); 10 mM Tris-HCl pH 7.5, 50 mM NaCl, 1 mM DTT, 4% glycerol, room temperature, 30 min; GST-TFs on glutathione beads, 16-mer random dsDNA library, 0.1% formaldehyde crosslink after washing; high values mean tight binding
One experiment concerns the target T1, FEV (Homo sapiens, UniProt Q99581 1-238).
T1 sequence: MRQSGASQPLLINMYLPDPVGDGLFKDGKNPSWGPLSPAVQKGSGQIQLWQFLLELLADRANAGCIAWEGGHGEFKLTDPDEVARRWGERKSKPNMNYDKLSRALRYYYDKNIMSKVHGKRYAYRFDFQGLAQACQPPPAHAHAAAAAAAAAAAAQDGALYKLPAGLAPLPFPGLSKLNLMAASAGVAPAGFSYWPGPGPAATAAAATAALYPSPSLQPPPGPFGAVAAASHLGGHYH
Conditions: protein: recombinant; tags: N-terminal GST; dsDNA, one strand shown. The essentials:
(§1)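 Binding signal is each hexamer's read frequency for a factor divided by its frequency in the tag-only sample. The factors were GST-fused human transcription factors from yeast, captured on glutathione beads, DNA-barcoded and pooled with that sample. Pools were incubated with 200 nmole of a random double-stranded 16-mer DNA library in Tris/NaCl/DTT/glycerol buffer at room temperature for 30 min, then washed, crosslinked with 0.1% formaldehyde, proximity-ligated with BsaI/T4 ligase (1 h, 37 °C), PCR-amplified and sequenced on an Illumina NextSeq500.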

The target in the next experiment is ETV5 (Homo sapiens, UniProt P41161 1-510). The settings on record: protein: recombinant; tags: N-terminal GST; dsDNA, one strand shown. The essentials:
as §1

In another experiment the target is HSF1 (Homo sapiens, UniProt Q00613 1-529). The settings on record: protein: recombinant; tags: N-terminal GST; chain copies: 3; dsDNA, one strand shown. The essentials: as §1
A further experiment has as its target T2, SPIC (Homo sapiens, UniProt Q8N5J4 1-248).
T2 sequence: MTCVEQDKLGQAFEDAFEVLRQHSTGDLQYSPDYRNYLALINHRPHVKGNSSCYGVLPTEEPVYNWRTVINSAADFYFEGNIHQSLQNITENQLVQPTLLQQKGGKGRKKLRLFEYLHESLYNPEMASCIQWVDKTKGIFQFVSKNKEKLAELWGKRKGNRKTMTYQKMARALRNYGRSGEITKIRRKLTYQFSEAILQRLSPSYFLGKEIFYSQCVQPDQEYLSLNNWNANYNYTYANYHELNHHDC
The settings on record: protein: recombinant; tags: N-terminal GST; dsDNA, one strand shown. Summed up:
as §1

A further experiment concerns the target ELF4 (Homo sapiens, UniProt Q99607 1-663). Conditions: protein: recombinant; tags: N-terminal GST; dsDNA, one strand shown. Summed up:
as §1

Another experiment concerns the target T3, ELK4 (Homo sapiens, UniProt P28324-2 1-405).
T3 sequence: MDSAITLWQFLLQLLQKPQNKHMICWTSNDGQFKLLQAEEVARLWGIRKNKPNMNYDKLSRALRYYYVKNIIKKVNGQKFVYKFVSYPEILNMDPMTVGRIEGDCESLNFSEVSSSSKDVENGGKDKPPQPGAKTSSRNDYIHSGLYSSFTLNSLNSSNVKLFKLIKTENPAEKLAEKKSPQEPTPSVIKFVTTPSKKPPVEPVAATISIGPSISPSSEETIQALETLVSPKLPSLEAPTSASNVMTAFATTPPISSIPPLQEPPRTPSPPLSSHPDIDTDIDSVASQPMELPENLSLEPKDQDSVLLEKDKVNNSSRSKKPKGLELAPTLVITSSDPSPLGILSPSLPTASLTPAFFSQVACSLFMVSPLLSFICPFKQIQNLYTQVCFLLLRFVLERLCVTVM
Conditions: protein: recombinant; tags: N-terminal GST; dsDNA, one strand shown. Summed up:
as §1

For the next experiment, the target named is T4, ETV2 (Homo sapiens, UniProt O00321 1-342).
T4 sequence: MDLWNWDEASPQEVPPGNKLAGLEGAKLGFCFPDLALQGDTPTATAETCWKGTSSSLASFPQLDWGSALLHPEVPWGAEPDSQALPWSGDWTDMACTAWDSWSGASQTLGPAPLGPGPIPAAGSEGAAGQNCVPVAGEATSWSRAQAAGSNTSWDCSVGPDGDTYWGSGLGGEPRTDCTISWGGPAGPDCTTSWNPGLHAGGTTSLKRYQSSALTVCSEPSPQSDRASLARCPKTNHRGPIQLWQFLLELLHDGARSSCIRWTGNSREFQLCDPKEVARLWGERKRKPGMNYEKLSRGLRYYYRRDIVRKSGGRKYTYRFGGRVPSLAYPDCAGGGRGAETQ
The settings on record: protein: recombinant; tags: N-terminal GST; dsDNA, one strand shown. Summed up:
as §1

A further experiment has as its target T5, ELF3 (Homo sapiens, UniProt P78545 1-371).
T5 sequence: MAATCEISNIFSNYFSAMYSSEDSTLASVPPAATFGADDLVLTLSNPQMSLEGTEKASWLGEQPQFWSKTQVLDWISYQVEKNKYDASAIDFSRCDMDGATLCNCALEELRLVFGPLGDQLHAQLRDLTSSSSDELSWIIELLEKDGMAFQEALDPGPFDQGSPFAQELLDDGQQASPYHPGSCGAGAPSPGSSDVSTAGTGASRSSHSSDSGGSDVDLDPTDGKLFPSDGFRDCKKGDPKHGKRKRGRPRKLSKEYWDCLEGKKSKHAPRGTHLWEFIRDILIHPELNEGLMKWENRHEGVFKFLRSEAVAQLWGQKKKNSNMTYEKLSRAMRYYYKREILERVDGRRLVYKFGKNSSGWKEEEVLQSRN
Conditions: protein: recombinant; tags: N-terminal GST; dsDNA, one strand shown. The essentials: as §1

Another experiment deals with CRX (Homo sapiens, UniProt O43186 1-299). The settings on record: protein: recombinant; tags: N-terminal GST; dsDNA, one strand shown. The essentials: as §1
For another experiment, the target named is ETV1 (Homo sapiens, UniProt P50549 1-477). The settings on record: protein: recombinant; tags: N-terminal GST; dsDNA, one strand shown. The essentials: as §1
ETV1, sequence (P50549 whole entry): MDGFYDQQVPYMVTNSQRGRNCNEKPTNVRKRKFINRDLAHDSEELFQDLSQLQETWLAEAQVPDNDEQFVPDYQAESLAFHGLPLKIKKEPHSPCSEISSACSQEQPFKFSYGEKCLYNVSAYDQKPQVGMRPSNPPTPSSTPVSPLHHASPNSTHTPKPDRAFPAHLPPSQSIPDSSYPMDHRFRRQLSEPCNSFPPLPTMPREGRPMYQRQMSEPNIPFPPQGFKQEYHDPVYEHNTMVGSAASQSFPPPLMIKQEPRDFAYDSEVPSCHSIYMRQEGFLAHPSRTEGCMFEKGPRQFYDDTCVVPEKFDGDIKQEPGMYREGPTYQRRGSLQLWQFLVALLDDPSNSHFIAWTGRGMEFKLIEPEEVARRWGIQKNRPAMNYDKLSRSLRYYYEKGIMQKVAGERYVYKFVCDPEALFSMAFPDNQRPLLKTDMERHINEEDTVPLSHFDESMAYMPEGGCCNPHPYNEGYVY

ETV5, sequence (P41161 whole entry): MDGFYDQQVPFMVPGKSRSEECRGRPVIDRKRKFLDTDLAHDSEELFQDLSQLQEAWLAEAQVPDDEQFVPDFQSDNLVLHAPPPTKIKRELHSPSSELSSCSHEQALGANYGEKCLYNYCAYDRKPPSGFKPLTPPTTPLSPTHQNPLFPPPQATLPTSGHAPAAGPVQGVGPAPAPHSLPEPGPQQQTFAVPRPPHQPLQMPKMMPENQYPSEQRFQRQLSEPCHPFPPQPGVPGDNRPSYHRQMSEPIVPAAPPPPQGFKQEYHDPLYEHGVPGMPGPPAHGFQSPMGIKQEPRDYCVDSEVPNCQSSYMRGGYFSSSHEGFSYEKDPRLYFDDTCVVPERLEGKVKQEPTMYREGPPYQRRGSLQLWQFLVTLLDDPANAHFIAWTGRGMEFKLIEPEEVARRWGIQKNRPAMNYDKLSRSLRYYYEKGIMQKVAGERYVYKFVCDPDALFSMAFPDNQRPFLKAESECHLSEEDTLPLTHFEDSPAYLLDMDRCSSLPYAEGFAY
HSF1, sequence (Q00613 whole entry): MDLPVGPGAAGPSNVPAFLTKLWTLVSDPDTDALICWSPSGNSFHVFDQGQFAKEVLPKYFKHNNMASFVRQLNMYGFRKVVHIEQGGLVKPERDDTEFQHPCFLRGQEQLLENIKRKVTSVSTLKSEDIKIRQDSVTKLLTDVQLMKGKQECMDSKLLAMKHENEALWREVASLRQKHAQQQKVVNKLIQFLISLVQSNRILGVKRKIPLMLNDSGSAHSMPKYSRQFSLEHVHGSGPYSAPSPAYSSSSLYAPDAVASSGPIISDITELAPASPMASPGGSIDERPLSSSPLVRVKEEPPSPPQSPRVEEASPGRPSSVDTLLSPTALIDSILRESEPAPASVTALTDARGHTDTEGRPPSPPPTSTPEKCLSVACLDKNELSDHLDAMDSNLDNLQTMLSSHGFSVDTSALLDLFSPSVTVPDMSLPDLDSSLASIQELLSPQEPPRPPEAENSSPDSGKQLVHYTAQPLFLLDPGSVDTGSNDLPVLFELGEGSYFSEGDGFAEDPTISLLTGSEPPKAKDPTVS
ELF4, sequence (Q99607 whole entry): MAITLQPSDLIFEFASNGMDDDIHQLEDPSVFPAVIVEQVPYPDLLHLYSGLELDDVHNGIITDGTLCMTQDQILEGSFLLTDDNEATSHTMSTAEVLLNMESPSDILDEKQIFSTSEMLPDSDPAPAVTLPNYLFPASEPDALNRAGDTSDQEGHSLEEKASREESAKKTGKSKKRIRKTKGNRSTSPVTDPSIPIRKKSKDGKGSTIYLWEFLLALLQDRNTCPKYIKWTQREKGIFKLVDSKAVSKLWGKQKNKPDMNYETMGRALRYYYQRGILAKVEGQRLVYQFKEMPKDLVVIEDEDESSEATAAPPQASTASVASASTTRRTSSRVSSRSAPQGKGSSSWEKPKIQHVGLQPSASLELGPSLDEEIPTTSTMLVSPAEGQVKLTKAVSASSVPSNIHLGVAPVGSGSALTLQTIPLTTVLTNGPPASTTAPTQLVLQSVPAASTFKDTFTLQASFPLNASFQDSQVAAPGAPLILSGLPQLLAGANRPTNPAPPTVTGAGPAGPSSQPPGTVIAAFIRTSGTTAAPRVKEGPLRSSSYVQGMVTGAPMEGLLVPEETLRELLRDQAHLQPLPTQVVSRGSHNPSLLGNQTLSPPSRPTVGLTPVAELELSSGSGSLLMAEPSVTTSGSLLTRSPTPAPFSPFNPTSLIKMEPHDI
CRX, sequence (O43186 whole entry): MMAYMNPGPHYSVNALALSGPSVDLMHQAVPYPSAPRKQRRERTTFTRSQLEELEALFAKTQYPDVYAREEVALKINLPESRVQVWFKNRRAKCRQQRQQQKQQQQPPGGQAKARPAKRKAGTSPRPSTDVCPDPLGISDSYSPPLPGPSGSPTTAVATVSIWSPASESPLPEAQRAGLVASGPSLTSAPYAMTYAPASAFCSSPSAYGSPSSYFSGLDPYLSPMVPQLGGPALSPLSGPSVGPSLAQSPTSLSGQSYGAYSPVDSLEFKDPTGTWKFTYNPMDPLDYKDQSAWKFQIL

CCAACT: the binding signal is 1.27 fold enrichment (6-mer frequency, TF over GST control) with FEV; 1.16 fold enrichment (6-mer frequency, TF over GST control) in the experiment with ETV5; 1.02 fold enrichment (6-mer frequency, TF over GST control) with HSF1; 1.4 fold enrichment (6-mer frequency, TF over GST control) with SPIC; 1.29 fold enrichment (6-mer frequency, TF over GST control) with ELF4; 1.27 fold enrichment (6-mer frequency, TF over GST control) with ELK4. Further, the binding signal with ETV2 is 1.11 fold enrichment (6-mer frequency, TF over GST control); in the experiment with ELF3, 1.21 fold enrichment (6-mer frequency, TF over GST control); with CRX it was 1.01 fold enrichment (6-mer frequency, TF over GST control); in the experiment with ETV1, 1.21 fold enrichment (6-mer frequency, TF over GST control).
As to ATTGTA, the binding signal with FEV was 1.19 fold enrichment (6-mer frequency, TF over GST control); with ETV5 it was 1.19 fold enrichment (6-mer frequency, TF over GST control); with HSF1 it was 1.16 fold enrichment (6-mer frequency, TF over GST control); with SPIC, 1.18 fold enrichment (6-mer frequency, TF over GST control); with ELF4 it was 1.24 fold enrichment (6-mer frequency, TF over GST control); in the experiment with ELK4, 1.21 fold enrichment (6-mer frequency, TF over GST control). For the same sequence, the binding signal in the experiment with ETV2 was 1.29 fold enrichment (6-mer frequency, TF over GST control); with ELF3, 1.17 fold enrichment (6-mer frequency, TF over GST control); with CRX, 1.28 fold enrichment (6-mer frequency, TF over GST control); with ETV1 it was 1.21 fold enrichment (6-mer frequency, TF over GST control).
As to ACATTT, the binding signal is 1.46 fold enrichment (6-mer frequency, TF over GST control) with FEV; 1.44 fold enrichment (6-mer frequency, TF over GST control) with ETV5; 1.3 fold enrichment (6-mer frequency, TF over GST control) with HSF1; 1.25 fold enrichment (6-mer frequency, TF over GST control) in the experiment with SPIC; 1.41 fold enrichment (6-mer frequency, TF over GST control) with ELF4; 1.36 fold enrichment (6-mer frequency, TF over GST control) with ELK4. The binding signal is 1.68 fold enrichment (6-mer frequency, TF over GST control) with ETV2; 1.6 fold enrichment (6-mer frequency, TF over GST control) with ELF3; 1.16 fold enrichment (6-mer frequency, TF over GST control) with CRX; 1.43 fold enrichment (6-mer frequency, TF over GST control) with ETV1.
As to ATACAC, the binding signal was 1.24 fold enrichment (6-mer frequency, TF over GST control) with FEV; 1.22 fold enrichment (6-mer frequency, TF over GST control) with ETV5; 1.01 fold enrichment (6-mer frequency, TF over GST control) with HSF1; 1.22 fold enrichment (6-mer frequency, TF over GST control) with SPIC; 1.24 fold enrichment (6-mer frequency, TF over GST control) with ELF4; 1.25 fold enrichment (6-mer frequency, TF over GST control) with ELK4. For the same sequence, the binding signal with ETV2 is 1.24 fold enrichment (6-mer frequency, TF over GST control); with ELF3, 1.16 fold enrichment (6-mer frequency, TF over GST control); with CRX, 1.04 fold enrichment (6-mer frequency, TF over GST control); with ETV1, 1.31 fold enrichment (6-mer frequency, TF over GST control).
CTGCTT: the binding signal with FEV was 1.8 fold enrichment (6-mer frequency, TF over GST control); in the experiment with ETV5 it was 1.66 fold enrichment (6-mer frequency, TF over GST control); with HSF1 it was 1.53 fold enrichment (6-mer frequency, TF over GST control); with SPIC, 1.8 fold enrichment (6-mer frequency, TF over GST control); with ELF4, 1.68 fold enrichment (6-mer frequency, TF over GST control); with ELK4 it was 1.88 fold enrichment (6-mer frequency, TF over GST control). Also, the binding signal is 1.93 fold enrichment (6-mer frequency, TF over GST control) in the experiment with ETV2; 1.28 fold enrichment (6-mer frequency, TF over GST control) with ELF3; 1.69 fold enrichment (6-mer frequency, TF over GST control) with CRX; 1.73 fold enrichment (6-mer frequency, TF over GST control) in the experiment with ETV1.
Consider CAATAC, for which the binding signal with FEV was 1.27 fold enrichment (6-mer frequency, TF over GST control); in the experiment with ETV5, 1.26 fold enrichment (6-mer frequency, TF over GST control); with HSF1, 1.07 fold enrichment (6-mer frequency, TF over GST control); with SPIC it was 1.16 fold enrichment (6-mer frequency, TF over GST control); in the experiment with ELF4 it was 1.23 fold enrichment (6-mer frequency, TF over GST control); with ELK4, 1.39 fold enrichment (6-mer frequency, TF over GST control). Moreover, the binding signal with ETV2 was 1.22 fold enrichment (6-mer frequency, TF over GST control); in the experiment with ELF3, 1.29 fold enrichment (6-mer frequency, TF over GST control); with CRX it was 1.04 fold enrichment (6-mer frequency, TF over GST control); with ETV1, 1.3 fold enrichment (6-mer frequency, TF over GST control).
Consider CTTCTT, for which the binding signal with FEV is 1.48 fold enrichment (6-mer frequency, TF over GST control); in the experiment with ETV5, 1.59 fold enrichment (6-mer frequency, TF over GST control); with HSF1, 1.84 fold enrichment (6-mer frequency, TF over GST control); in the experiment with SPIC, 1.61 fold enrichment (6-mer frequency, TF over GST control); with ELF4, 1.6 fold enrichment (6-mer frequency, TF over GST control); with ELK4, 1.58 fold enrichment (6-mer frequency, TF over GST control). For the same sequence, the binding signal with ETV2 is 1.53 fold enrichment (6-mer frequency, TF over GST control); with ELF3, 1.45 fold enrichment (6-mer frequency, TF over GST control); in the experiment with CRX, 1.89 fold enrichment (6-mer frequency, TF over GST control); with ETV1, 1.48 fold enrichment (6-mer frequency, TF over GST control).
